From PubChem BioAssay (EPA / NIEHS) come the findings set out here.

Structures are written as SMILES. Where “and” joins values, the source holds several entries; their conditions need not be identical. Equal entries are not always repeated. Where a structure was tested more than once in an assay, its records may differ in their call. Calls of active or inactive are those of the source. Rule for the calls: active = hit-call score of the fitted dose curve at least 0.9, where 1 is the maximum; inactive = score below 0.9.

Test [1] addresses CCAAT/enhancer-binding protein beta (Homo sapiens) (UniProt P17676). As to the kind of experiment: ATG_C_EBP_CIS: Attagene CIS-FACTORIAL HepG2 Assay for human CCAAT/Enhancer Binding Protein (C/EBP) beta (AID 2282927). The conditions noted are these: HepG2 Attagene cis-factorial transcription factor reporter; actives raise or lower the signal. The essentials: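 Endogenous transcription factor activity in human liver HepG2 cells is inferred from induction of a CEBPB-linked reporter mRNA. Exposure lasts 24 h; activity is fitted in both directions relative to DMSO.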

Test [2] in a line: ATG_CMV_CIS: Attagene CIS-FACTORIAL HepG2 Assay for human CMV (Internal Marker) (AID 2282928).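 Note: endpoint acts as a background internal control marker rather than a target.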 The conditions noted are these: HepG2 CMV promoter reporter, transcription factor profiling; actives raise or lower the signal. In a few lines: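 Fluorescence intensity of RT-PCR-derived reporter fragments, resolved by capillary electrophoresis, gives the signal. HepG2 liver cells bearing transfected cis-element reporters were treated 24 h; activity in either direction was fit relative to DMSO-treated controls.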

Test [3] in a line: ATG_DR4_LXR_CIS: Attagene CIS-FACTORIAL HepG2 Assay for human Liver X Receptor (LXR), DR4 submotif (AID 2282929). The settings on record: HepG2 Attagene DR4 cis-reporter, mRNA transcription; actives raise or lower the signal. In a few lines: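 HepG2 cells were transiently transfected with multiple cis-regulated reporter units and dosed for 24 hours. The DR4 reporter mRNA was quantified by RT-PCR, 6-FAM labelling and capillary electrophoresis. Bidirectional fits used DMSO as baseline.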

For test [4], the target named is Aryl hydrocarbon receptor (Homo sapiens) (UniProt P35869). As to the kind of experiment: ATG_Ahr_CIS: Attagene CIS-FACTORIAL HepG2 Assay for human Aryl Hydrocarbon Receptor (Ahr) (AID 2282930). The settings on record: HepG2 AhR cis-factorial reporter transcription; actives raise or lower the signal. The essentials:
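Transient MRTU transfection of HepG2 → 24 h compound exposure → total RNA, oligo(dT) RT → PCR, 6-FAM extension, HpaI cut → CE fluorescence. DMSO = baseline; bidirectional curve fit.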

Test [5] can be described thus: ATG_AP_1_CIS: Attagene CIS-FACTORIAL HepG2 Assay for human Activator Protein 1 (AP-1) (AID 2282931). The conditions noted are these: HepG2 Attagene cis-factorial AP-1 reporter mRNA; actives raise or lower the signal. The essentials:
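HepG2 cells transiently transfected with cis-element-driven reporter transcription units, dosed for 24 hours. Reporter mRNA measured by RT-PCR, 6-FAM labelling, HpaI digestion and capillary electrophoresis. Bidirectional fitting against DMSO baseline.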

Test [6] in a line: ATG_AP_2_CIS: Attagene CIS-FACTORIAL HepG2 Assay for human Activator Protein 2 (AP-2) (AID 2282932). The settings on record: HepG2 AP-2 cis-reporter, Attagene transcription factor profiling; actives raise or lower the signal. The essentials:
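Endogenous transcription factor activity is reported through transfected multiplex reporter constructs in HepG2, after 24 h of compound exposure. Transcripts were quantified by RT-PCR and capillary electrophoresis of fluorescent fragments. Bidirectional fit against DMSO.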

In test [7] the target is Retinoic acid receptor alpha (Homo sapiens) (UniProt P10276). As to the kind of experiment: ATG_DR5_RAR_CIS: Attagene CIS-FACTORIAL HepG2 Assay for human Retinoic Acid Receptor Alpha (RARE), DR5 submotif (AID 2282934).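 For AC50: reporter responds to endogenous RAR alpha beta and gamma in HepG2 not RARA alone.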 The conditions noted are these: HepG2 Attagene cis-factorial RARE DR5 reporter, mRNA; actives raise or lower the signal. In a few lines: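 Transient MRTU transfection of HepG2; 24 h compound treatment; TriZol RNA, oligo(dT) RT, PCR, FAM labelling, capillary electrophoresis. Bidirectional fit vs DMSO. Endogenous TF activity at DR5 RARE.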

Test [8] deals with Transcription factor E2F1 (Homo sapiens) (UniProt Q01094). In words: ATG_E2F_CIS: Attagene CIS-FACTORIAL HepG2 Assay for human E2F Transcription Factor 1 (AID 2282935). The conditions noted are these: HepG2 Attagene cis-reporter, E2F reporter RNA transcripts; actives raise or lower the signal. In a few lines: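 Gain or loss of reporter transcript, fitted against DMSO, reflects E2F1-driven transcription. Transiently transfected HepG2 dosed 24 h before RNA isolation. Quantified by fluorescent RT-PCR products separated by capillary electrophoresis.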

A short description of test [9]: ATG_BRE_CIS: Attagene CIS-FACTORIAL HepG2 Assay for human Bone Morphogenetic Protein (BMP) Response Element (BRE) (AID 2282933). The conditions noted are these: HepG2 BMP response element reporter, Attagene transcription factor profiling; actives raise or lower the signal. The essentials:
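Fluorescence-labelled reporter cDNA fragments, separated by capillary electrophoresis, gave the signal for this component of a 52-readout multiplex. HepG2 cells were transfected, exposed to chemicals for 24 h, and compared with DMSO using bidirectional fitting.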

Sequence of CCAAT/enhancer-binding protein beta (Homo sapiens) (P17676 whole entry, looked up): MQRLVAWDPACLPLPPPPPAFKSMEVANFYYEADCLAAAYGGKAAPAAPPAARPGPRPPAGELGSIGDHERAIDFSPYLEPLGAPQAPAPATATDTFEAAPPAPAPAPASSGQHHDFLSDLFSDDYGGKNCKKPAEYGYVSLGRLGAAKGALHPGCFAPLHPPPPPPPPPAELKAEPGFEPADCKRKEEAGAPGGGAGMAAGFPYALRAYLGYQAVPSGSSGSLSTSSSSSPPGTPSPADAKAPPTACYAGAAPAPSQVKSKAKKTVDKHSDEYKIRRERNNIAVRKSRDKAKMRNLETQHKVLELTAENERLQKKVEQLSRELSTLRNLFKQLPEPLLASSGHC
Sequence of Retinoic acid receptor alpha (Homo sapiens) (P10276 whole entry, looked up): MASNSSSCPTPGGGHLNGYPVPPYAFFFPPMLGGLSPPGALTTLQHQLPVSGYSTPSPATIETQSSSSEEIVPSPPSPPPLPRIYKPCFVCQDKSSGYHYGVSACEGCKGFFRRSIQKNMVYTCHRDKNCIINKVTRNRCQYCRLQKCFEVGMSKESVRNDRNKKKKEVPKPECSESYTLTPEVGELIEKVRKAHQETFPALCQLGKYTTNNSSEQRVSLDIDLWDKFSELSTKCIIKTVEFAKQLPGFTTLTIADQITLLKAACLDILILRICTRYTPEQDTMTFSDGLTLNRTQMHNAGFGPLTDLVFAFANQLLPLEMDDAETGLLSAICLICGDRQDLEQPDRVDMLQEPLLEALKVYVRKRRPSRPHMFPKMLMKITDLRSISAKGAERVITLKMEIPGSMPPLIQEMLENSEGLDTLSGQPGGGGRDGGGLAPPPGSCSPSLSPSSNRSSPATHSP
Sequence of Aryl hydrocarbon receptor (Homo sapiens) (P35869 whole entry, looked up): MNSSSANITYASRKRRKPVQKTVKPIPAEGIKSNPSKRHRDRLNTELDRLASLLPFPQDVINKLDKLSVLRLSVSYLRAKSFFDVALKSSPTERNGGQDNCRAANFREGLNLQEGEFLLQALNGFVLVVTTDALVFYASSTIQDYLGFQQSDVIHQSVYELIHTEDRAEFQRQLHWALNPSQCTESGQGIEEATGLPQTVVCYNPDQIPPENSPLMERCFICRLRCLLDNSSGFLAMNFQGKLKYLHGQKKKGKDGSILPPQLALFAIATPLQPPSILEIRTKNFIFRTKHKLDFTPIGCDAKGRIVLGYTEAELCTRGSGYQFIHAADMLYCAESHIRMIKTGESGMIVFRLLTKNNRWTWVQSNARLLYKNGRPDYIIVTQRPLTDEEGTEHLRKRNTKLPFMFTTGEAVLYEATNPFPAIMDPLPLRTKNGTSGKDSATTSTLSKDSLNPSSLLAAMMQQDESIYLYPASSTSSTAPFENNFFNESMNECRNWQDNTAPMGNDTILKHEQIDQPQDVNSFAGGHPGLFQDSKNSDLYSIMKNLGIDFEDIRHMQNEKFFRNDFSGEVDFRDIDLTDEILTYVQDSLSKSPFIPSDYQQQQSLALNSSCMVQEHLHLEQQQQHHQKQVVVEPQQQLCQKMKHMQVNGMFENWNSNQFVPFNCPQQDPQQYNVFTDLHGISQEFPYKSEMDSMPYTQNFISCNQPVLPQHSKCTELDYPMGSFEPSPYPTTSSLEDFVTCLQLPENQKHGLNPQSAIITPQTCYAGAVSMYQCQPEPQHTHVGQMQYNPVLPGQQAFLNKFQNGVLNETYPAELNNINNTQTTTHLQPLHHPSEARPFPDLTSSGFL
Sequence of Transcription factor E2F1 (Homo sapiens) (Q01094 whole entry, looked up): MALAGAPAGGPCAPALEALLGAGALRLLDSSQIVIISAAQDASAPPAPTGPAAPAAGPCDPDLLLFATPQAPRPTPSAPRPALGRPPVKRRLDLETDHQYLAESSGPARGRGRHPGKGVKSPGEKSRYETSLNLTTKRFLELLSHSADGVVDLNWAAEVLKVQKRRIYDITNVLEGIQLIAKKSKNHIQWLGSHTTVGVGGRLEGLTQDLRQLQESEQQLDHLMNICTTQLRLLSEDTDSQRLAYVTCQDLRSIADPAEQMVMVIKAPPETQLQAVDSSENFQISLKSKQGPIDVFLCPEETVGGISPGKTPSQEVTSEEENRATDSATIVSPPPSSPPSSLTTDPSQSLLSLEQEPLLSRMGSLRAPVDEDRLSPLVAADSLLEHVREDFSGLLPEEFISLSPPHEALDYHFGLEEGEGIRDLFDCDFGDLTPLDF

One may read the AC50 as the concentration giving half of the maximal activity seen. Regarding `CC(C)(O)C(=O)Nc1ccc([N+](=O)[O-])c(C(F)(F)F)c1`, the half-maximal activity concentration (AC50) in test [1] was 57.1 µM (active). Moreover, the outcome in test [1], in test [2], in test [3], in test [4], in test [5] and in test [6] was inactive. Also, the compound was classed as inactive in [7] and in test [8].
Consider `Nc1ccc(-c2ccc(N)cc2)cc1`, for which the result in test [1], in test [2], in test [4], in test [5], in [6] and in [7] was inactive. For the same compound, in test [8], the outcome was inactive.
For the compound `Clc1ccc(C(Cl)(Cl)Cl)cc1`, the outcome in test [1], in [2], in [3], in test [4], in test [5] and in test [6] was inactive. In addition, the call in test [7] and in test [8] was inactive.
On to `Sc1ccccc1`, for which the outcome in [1], in test [2], in test [4], in test [5], in test [6] and in test [8] was inactive.
With `Cc1cc(O)ccc1Cl`, the outcome in test [1], in [2], in test [4], in test [5], in test [6] and in [7] was inactive. In addition, in [8], the outcome was inactive.
Consider `COc1ccc(O)c(C(C)(C)C)c1`, for which the AC50 in [1] is 100 µM (active); in test [2] it was 83.1 µM (active); in test [5] it was 55.5 µM (active). Moreover, the compound was classed as inactive in test [3], in test [4], in [6], in test [7] and in test [8].
In the case of `O=C(O)C(F)(F)C(F)(F)C(F)(F)C(F)(F)C(F)(F)F`, the result in test [1], in [2], in [3], in test [4], in test [5] and in test [6] was inactive. In addition, the result in test [9], in test [7] and in test [8] was inactive.
`C[C@]12CCC(=O)C=C1CC[C@@H]1[C@@H]2CC[C@]2(C)C(=O)CC[C@@H]12`: the outcome in [1], in [2], in test [4], in test [5], in test [6] and in test [7] was inactive. Further, the call in test [8] was inactive. Besides, the AC50 in test [4] is 49.8 µM (active); in [6], 45.1 µM (active); in test [7] it was 36.7 µM (active) and 27.5 µM (active).
Take `CN(C)CCO`: the outcome in test [1], in test [2], in test [3], in [4], in test [5] and in [6] was inactive. The compound was classed as inactive in test [9], in test [7] and in [8].
Take `OCC(O)CO`: the result in [1], in test [2], in test [3], in test [4], in test [5] and in [6] was inactive. In addition, the compound was called inactive in test [9], in [7] and in test [8]. Also, the AC50 in test [4] was 33.3 µM (active).
As to `CCOC(=O)C(O)(c1ccc(Cl)cc1)c1ccc(Cl)cc1`, the result in test [1], in test [2], in test [5], in test [6], in test [9] and in test [7] was inactive. For the same compound, in test [8], the result was inactive. The AC50 in [4] was 8.63 µM (active).
In the case of `Cc1cccc(C)c1N`, the result in test [1], in test [2], in test [3], in test [4], in [5] and in test [6] was inactive. Also, the compound was called inactive in test [9], in test [7] and in test [8].
For `ClC(Cl)=C(c1ccc(Cl)cc1)c1ccc(Cl)cc1`, the concentration at half-maximal activity (AC50) in test [1] was 166 µM (active); in [2] it was 57.2 µM (active) [middle of 4 runs]; in test [3], 44.6 µM (active) [middle of 4 runs]; in test [4], 19.8 µM (active) and 122 µM (active); in [5], 100 µM (active) and 64.2 µM (active) and 73.8 µM (active); in test [6], 135 µM (active). Besides, the AC50 in [7] is 13.2 µM (active); in test [8], 175 µM (active). The outcome in [1], in test [4], in [6], in [7] and in test [8] was inactive.
Turning to `CCC(C)c1cc([N+](=O)[O-])cc([N+](=O)[O-])c1O` (centres undefined), the AC50 in test [1] was 12.5 µM (active); in test [2], 19.6 µM (active); in test [5], 10.6 µM (active); in test [9] it was 11.8 µM (active); in [7] it was 13.2 µM (active). Moreover, the compound was classed as inactive in test [3], in test [4], in test [6] and in [8].
In the case of `C1CC2OC2CC1C1CO1` (centres undefined), the result in test [1], in test [2], in test [5], in test [6], in test [7] and in test [8] was inactive. Moreover, the AC50 in test [4] is 81.5 µM (active).
